Compounds with a hit are over-represented: about 21% of the library has one in this group of screens.
Cycloheximide cs = counter-screen for Shiga toxin inhibitors: cycloheximide protein synthesis inhibition; cell reporter, cycloheximide protein synthesis inhibition counterscreen; max response, %; actives 12% (n = 300,000); in the data active = max response mostly above about 13%, no sharp cut-off; inactive = mostly below about 14%; also: read at 38.3 µM for the half of the compounds with a filed dose; 0% is about no effect
HCMV antiviral = human cytomegalovirus inhibition. HFF cells, HCMV-luciferase reporter, 72 h; stronger effect = lower value. actives 4.5% (n = 410,000). activity change, negative = inhibition, % at 57.5 µM; in the data active = activity change below about -60%; inconclusive = no clear call, values can overlap the other calls; inactive = above about -39%; also: % is scaled to controls: 0 for no effect and ±100 for the full control effect
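Compounds were evaluated in HFFs infected with an HCMV luciferase reporter virus (MOI 1 PFU/cell). Luciferase in lysates collected 72 h post infection served as the replication measure.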
Pf growth 96h = P. falciparum growth inhibition at 96 hours | P. falciparum luciferase reporter growth, 96 h | Potency, µM (top dose mostly 28.7 µM), for inactives: at the top dose activity change, negative = inhibition, most hits filed as inhibitors | actives 6.9% (n = 320,000); also: potency is read from the fitted curve at half-maximal effect; % is scaled to controls: 0 for no effect and ±100 for the full control effect
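Cell-based qHTS: luciferase-tagged P. falciparum in erythrocytes (2% hematocrit, 0.05% parasitemia final) incubated with compounds for 96 hours, 37 C, 5% CO2; luciferase detection reagent then added and luminescence measured.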
Shiga toxin inh = Shiga toxin inhibition | actives 9.2% (n = 290,000) | AID 2315 | Vero cells, Shiga toxin protein synthesis inhibition reporter | inhibition, % at 38.7 µM; in the data active = inhibition mostly above about 28%, no sharp cut-off; inactive = mostly below about 43%; also: 0% is about no effect
Pf growth 48h = P. falciparum growth inhibition at 48 hours (one generation). P. falciparum luciferase growth in erythrocytes, 48 h. Potency, µM (titrated, usually from 28.7 µM), for inactives: top-dose activity change, negative = inhibition, hits mostly inhibitors. actives 5.9% (n = 310,000); also: potency is read from the fitted curve at half-maximal effect; % is scaled to controls: 0 for no effect and ±100 for the full control effect
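Growth was read as firefly luciferase luminescence after a 48 h, 37 C, 5% CO2 exposure of compounds to reporter-bearing P. falciparum cultures (0.1% parasitemia, 2% hematocrit final) in Albumax-supplemented RPMI 1640.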
HCV inh = inhibitors of hepatitis C virus infection. Huh7.5.1 HCVcc-Cre infection, luciferase reporter, 44 h. Potency, µM (titrated, usually from 41.8 µM), without a hit: top-dose activity change, negative = inhibition, usual class: inhibitors. actives 3.4% (n = 340,000). AID 651820; also: potency is read from the fitted curve at half-maximal effect; % is scaled to controls: 0 for no effect and ±100 for the full control effect
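Whole-lifecycle infectious HCVcc-Cre system; cells 1,000/well, compound then virus (~0.5 moi) added 4 h after plating, 44 h culture. Luciferase read 15 sec following 15 min substrate incubation, room temp.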
The depositor's hits bear a star. Unless noted, calls follow the shape of the dose curve; as a rule, active = well fitted inhibition curve with a large enough effect; inconclusive = small, poorly fitted or top-dose-only effect, or another doubt; inactive = no such curve, though single readings can be large or run the other way.

`c1csc(-c2csc3nc(CN4CCOCC4)nc(NCc4ccc5c(c4)OCO5)c23)c1` gave Cycloheximide cs 8, HCMV antiviral -23, Pf growth 96h 8.3µM*, Shiga toxin inh 1, Pf growth 48h inconclusive and HCV inh inconclusive.
CCCCNC(=O)CCCN1C(=O)c2ccccc2Sc2ncccc21 was read as HCMV antiviral -10.
Cc1cccc(N2CCN(C(=O)c3cc4ccccc4oc3=O)CC2)c1C was read as Cycloheximide cs 20*, HCMV antiviral inconclusive, Pf growth 96h inconclusive, Shiga toxin inh 17, Pf growth 48h -4% and HCV inh -7%.
COc1cc(NS(=O)(=O)c2cn(C)cn2)cc(OC)c1 was read as Cycloheximide cs -8, HCMV antiviral -7, Pf growth 96h inconclusive, Shiga toxin inh -5, Pf growth 48h 16% and HCV inh 9%.
Cc1ccc(NC(=S)NCCSc2ccc(Cl)cc2)cc1 was read as Cycloheximide cs -2, HCMV antiviral inconclusive, Pf growth 96h inconclusive, Shiga toxin inh 27, Pf growth 48h 12µM* and HCV inh -15%.
For Cc1occc1C(=O)NNC(=O)C1CCCCC1 the results were Cycloheximide cs 5, HCMV antiviral -5, Pf growth 96h inconclusive, Shiga toxin inh 2, Pf growth 48h 10% and HCV inh 0%.
Screening CCC1=C(CC2NCCc3ccccc32)CC2c3cc(OC)c(OC)cc3CCN2C1 (stereo not given) returned HCMV antiviral -100* and HCV inh inconclusive.
For CCc1cc(=O)oc2c(C)c(OCC(=O)NC3CC(C)(C)NC(C)(C)C3)ccc12 the results were Cycloheximide cs 1, Pf growth 96h 10µM*, Shiga toxin inh -8, Pf growth 48h inconclusive and HCV inh -28%.
O=C1c2ccccc2CN1CCSC(=S)N1CCOCC1 was read as Cycloheximide cs 74*, HCMV antiviral 54, Pf growth 96h 69%, Shiga toxin inh 81*, Pf growth 48h inconclusive and HCV inh 19%.
`CCOc1ccc(NC(=O)CN2C(=O)c3cccc4cccc2c34)cc1` gave HCMV antiviral -20.
`Cc1cccc(C)c1NC(=O)CCCSc1nc2ccccc2s1` gave Cycloheximide cs 8, HCMV antiviral -8, Pf growth 96h -12%, Shiga toxin inh 35, Pf growth 48h -1% and HCV inh -17%.
For NS(=O)(=O)c1cc(C(=O)NC2CCSc3ccccc32)ccc1Cl (stereo not given) the results were Cycloheximide cs -4, HCMV antiviral -18, Pf growth 96h 5%, Shiga toxin inh -14, Pf growth 48h -2% and HCV inh -5%.
`Cc1cccc(C)c1NC(=S)N/N=C1\CC2CC=CC12` (stereo not given) gave Cycloheximide cs -1, HCMV antiviral -32, Pf growth 96h 9.3µM*, Shiga toxin inh 21, Pf growth 48h inconclusive and HCV inh 3%.
For O=S(=O)(c1ccc2nc(Nc3ccccc3)ccc2c1)N1CCCCC1 the results were Cycloheximide cs 14*, HCMV antiviral -4, Pf growth 96h inconclusive, Shiga toxin inh 26, Pf growth 48h 10µM* and HCV inh -25%.
For Cc1ccccc1CN1C(=O)C(O)(c2c[nH]c3ccccc23)c2cc(Cl)ccc21 (stereo not given) the results were HCMV antiviral -93*.
C(#Cc1ccccc1)C[N+]1(CC#Cc2ccccc2)CCCCC1 was read as Cycloheximide cs 2, HCMV antiviral -62*, Pf growth 96h -22%, Shiga toxin inh -14, Pf growth 48h -14% and HCV inh inconclusive.
Screening Cc1ccc2c(c1)N=C(c1ccc(F)cc1)CO2 returned Cycloheximide cs 41*, HCMV antiviral -5, Pf growth 96h 30%, Shiga toxin inh 111*, Pf growth 48h 44% and HCV inh 0%.
Screening Cc1ccc(CNS(=O)(=O)c2cc3c4c(c2)CCN4C(=O)CC3)cc1 returned HCMV antiviral -10, Pf growth 96h 13%, Pf growth 48h 67% and HCV inh inconclusive.
Screening CC1Cn2c(nc3sc4c(c3c2=O)CC(C)(C)OC4)N1CCO (stereo not given) returned Cycloheximide cs -4, HCMV antiviral 10, Pf growth 96h 16%, Shiga toxin inh 3, Pf growth 48h 0% and HCV inh 5%.
Screening CC(=O)Nc1ccc(C(=O)NN2C(=O)c3ccccc3C2=O)cc1 returned Cycloheximide cs 6, HCMV antiviral -38, Pf growth 96h -27%, Shiga toxin inh 7, Pf growth 48h 14% and HCV inh 16%.
O=C(Nc1ccc(-c2noc(-c3cccs3)n2)cc1)c1cccnc1 was read as Cycloheximide cs 27*, HCMV antiviral 17, Pf growth 96h inconclusive, Shiga toxin inh 59*, Pf growth 48h -17% and HCV inh inconclusive.
`CCc1ccc2oc(-c3cccc(NC(=O)COc4ccccc4Cl)c3)nc2c1` gave HCMV antiviral 55.
CCOc1ccc(NC(=O)[C@H](Cc2ccccc2)N2Cc3ccccc3C2=O)cc1 was read as HCMV antiviral 7.
Screening CCCN(CCC)C(=O)C1CCCN1S(=O)(=O)c1cccc2nsnc12 (stereo not given) returned Cycloheximide cs 0, HCMV antiviral -16, Pf growth 96h inconclusive, Shiga toxin inh -10, Pf growth 48h 5% and HCV inh 12%.
`CC(=O)C1CCC2C3CC(O)C4=CC(=O)CCC4(C)C3C(=O)CC12C` (stereo not given) gave HCMV antiviral 10 and HCV inh -1%.
`O=C(NCCNC(=O)c1ccccc1Br)c1ccccc1Br` gave Cycloheximide cs 1, HCMV antiviral 13, Pf growth 96h inconclusive, Shiga toxin inh -6, Pf growth 48h 3% and HCV inh -2%.
`CC(NC(=O)CSc1nc2sc3c(c2c(=O)n1-c1ccccc1)CCCC3)c1ccccc1` (stereo not given) gave Cycloheximide cs -1, HCMV antiviral -81*, Pf growth 96h -25%, Shiga toxin inh -4, Pf growth 48h 12µM* and HCV inh 1%.
Screening O=C1OC2(O)C3C4C=CC(C4)C3C(=O)N2c2ccccc21 (stereo not given) returned Cycloheximide cs 2, HCMV antiviral 33, Pf growth 96h 46%, Shiga toxin inh -9, Pf growth 48h 2.3µM* and HCV inh 30%.
CC(CCc1ccccc1)NC(=O)c1ccncc1 (stereo not given) was read as Cycloheximide cs -4, HCMV antiviral inconclusive, Shiga toxin inh -15, Pf growth 48h 1% and HCV inh 15%.

Screens (PubChem BioAssay)
